Holding throughout (assay): NCI-60 one-dose screen, 48 h (100 = growth as untreated, 0 = no growth, -100 = all killed)
In one test the test system is HCT-15 colon. The note with it: 10 µM unless noted.
Another test has as its system HT29 colon. The note with it: 10 µM unless noted.
Another test relates to SNB-75 CNS. The note with it: 10 µM unless noted.
The next test concerns SNB-19 CNS. The settings on record: 10 µM unless noted.
The next test has as its system U251 CNS. The note with it: 10 µM unless noted.
The test system of a further test is PC-3 prostate. The settings on record: 10 µM unless noted.
In another test the test system is SK-MEL-5 melanoma. The note with it: 10 µM unless noted.
A further test deals with UACC-62 melanoma. The settings on record: 10 µM unless noted.
Another test concerns LOX IMVI melanoma. The note with it: 10 µM unless noted.
Another test has as its system SK-MEL-28 melanoma. The settings on record: 10 µM unless noted.
The next test concerns SK-MEL-2 melanoma. The settings on record: 10 µM unless noted.
Another test concerns EKVX NSCLC. The settings on record: 10 µM.
The test system of another test is SN12C renal. The note with it: 10 µM unless noted.
For another test, the system named is UO-31 renal. The settings on record: 10 µM unless noted.
For the next test, the system named is TK-10 renal. The settings on record: 10 µM unless noted.
In a further test the test system is ACHN renal. The settings on record: 10 µM unless noted.
A further test relates to CCRF-CEM leukemia. The settings on record: 10 µM.
A further test has as its system MOLT-4 leukemia. The note with it: 10 µM unless noted.
The test system of the next test is A498 renal. The settings on record: 10 µM unless noted.

About 83,000 compounds went through this panel and 20% of them were active in at least one assay; those are over-represented in the sample as a whole.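 Values shown are percent growth following 48 h exposure of cells in 96-well plates to a single concentration of compound; below 10 was considered active.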 A number with no mark means an inactive call. Calls of active or inactive are those of the source.

On to `CC(=O)OCC(=O)[C@@]1(O)[C@H](C)C[C@H]2[C@@H]3C=C(C)C4=Cc5c(cnn5-c5ccc(F)cc5)C[C@]4(C)[C@H]3[C@@H](O)C[C@@]21C`, for which the growth in the test on HCT-15 colon was -11.1% (active); with HT29 colon, -43.4% (active); in the test on SNB-75 CNS it was 6.75% (active); in the test with SNB-19 CNS, 25.9%; in the test with U251 CNS, 9.65% (active); with PC-3 prostate it was 12%. In addition, the growth in the test on SK-MEL-5 melanoma is -47.3% (active); in the test with UACC-62 melanoma it was -9.5% (active); with LOX IMVI melanoma it was 1.77% (active); in the test with SK-MEL-28 melanoma, 34.5%; in the test on SK-MEL-2 melanoma, 22.5%; in the test with EKVX NSCLC, 28.5%. Also, the growth with SN12C renal was 40.5%; with UO-31 renal it was 3.92% (active); in the test with TK-10 renal, 19.7%; in the test on ACHN renal, 13.5%; in the test with CCRF-CEM leukemia, 6.74% (active); with MOLT-4 leukemia, 1.22% (active).
Turning to `Ic1ccc(SSc2ccc(I)cc2)cc1`, the growth with HCT-15 colon is 99.5%; in the test on HT29 colon, 95.3%; in the test on SNB-75 CNS, 88.4%; in the test on SNB-19 CNS, 94.6%; in the test on U251 CNS, 67.8%; with PC-3 prostate it was 58.5%. Also, the growth in the test on SK-MEL-5 melanoma was 90.8%; in the test on UACC-62 melanoma it was 97.8%; in the test on LOX IMVI melanoma, 0.697% (active); with SK-MEL-28 melanoma it was 108%; in the test on SK-MEL-2 melanoma it was 105%; in the test with EKVX NSCLC, 99.9%. The growth in the test with SN12C renal was 71.3%; in the test with UO-31 renal, 60.5%; in the test with TK-10 renal it was 84.4%; in the test on ACHN renal, 113%; in the test on CCRF-CEM leukemia, 17%; with MOLT-4 leukemia, 32%.
Turning to `Cc1c(Cc2ccccc2)c(=O)oc2c(C)c(OCC(=O)n3nc(C#N)cc3N)ccc12`, the growth is 103% in the test on HCT-15 colon; 95.6% in the test on HT29 colon; 81% with SNB-75 CNS; 98.9% with SNB-19 CNS; 106% in the test on U251 CNS; 89% in the test on PC-3 prostate. The growth with SK-MEL-5 melanoma is 103%; with UACC-62 melanoma it was 99.1%; with LOX IMVI melanoma, 96.7%; in the test on SK-MEL-28 melanoma, 106%; with SK-MEL-2 melanoma, 98.9%; in the test on EKVX NSCLC, 97.7%. The growth is 102% in the test with SN12C renal; 75.6% in the test with UO-31 renal; 123% with TK-10 renal; 93.6% in the test with ACHN renal; 126% in the test with A498 renal; 99.6% in the test with CCRF-CEM leukemia. For the same compound, in the test with MOLT-4 leukemia, the growth is 98.5%.
Regarding `CC1=C(C)C[C@]2(C(=O)O[C@H]3CCCC[C@@H]32)[S@](=O)C1`, the growth with HCT-15 colon was 112%; in the test with HT29 colon it was 95.3%; in the test with SNB-75 CNS it was 98.4%; with SNB-19 CNS, 105%; with U251 CNS, 98.8%; in the test with PC-3 prostate, 110%. The growth with SK-MEL-5 melanoma is 107%; in the test on UACC-62 melanoma, 104%; in the test with LOX IMVI melanoma it was 97.6%; in the test with SK-MEL-28 melanoma, 118%; in the test on SK-MEL-2 melanoma it was 86.3%; in the test with EKVX NSCLC, 109%. Moreover, the growth in the test with SN12C renal was 102%; in the test with UO-31 renal, 91.2%; in the test with TK-10 renal, 89.7%; with ACHN renal it was 120%; with CCRF-CEM leukemia, 105%; in the test on MOLT-4 leukemia, 105%.
For `O=C(/C=C1\C(=O)N(Cc2ccc([N+](=O)[O-])cc2)c2ccccc21)c1ccc(OCCN2CCCCC2)cc1`, the growth in the test on HCT-15 colon is -80.6% (active); with HT29 colon, -89.3% (active); in the test on SNB-75 CNS it was 22.3%; in the test with SNB-19 CNS, 57.9%; with U251 CNS, -46.5% (active); with PC-3 prostate it was -52.3% (active). For the same compound, the growth in the test on SK-MEL-5 melanoma was 33.9%; in the test with UACC-62 melanoma, -74% (active); in the test with LOX IMVI melanoma it was -82.7% (active); in the test on SK-MEL-28 melanoma, -51% (active); in the test on SK-MEL-2 melanoma it was -29.1% (active); in the test on EKVX NSCLC it was 1.78% (active). Further, the growth is -67% (active) in the test on SN12C renal; -97.1% (active) with UO-31 renal; -81.4% (active) with TK-10 renal; -98.6% (active) with ACHN renal; 56.6% with A498 renal; -26.5% (active) in the test on MOLT-4 leukemia.
As to `O=C(/C=C1\C(=O)N(Cc2ccccc2)c2ccccc21)c1ccc(OCCN2CCCCC2)cc1`, the growth in the test on HCT-15 colon is -49.9% (active); in the test on HT29 colon, -58% (active); in the test on SNB-75 CNS, 78.7%; in the test with SNB-19 CNS it was 88.1%; in the test on U251 CNS, 50.7%; with PC-3 prostate, 56.9%. Moreover, the growth is 94.9% in the test with SK-MEL-5 melanoma; 69.5% with UACC-62 melanoma; -37.2% (active) in the test with LOX IMVI melanoma; 96.9% in the test on SK-MEL-28 melanoma; 88.6% with SK-MEL-2 melanoma; 64.2% in the test with EKVX NSCLC. Moreover, the growth in the test on SN12C renal was 0.718% (active); in the test on UO-31 renal, -25.9% (active); in the test with TK-10 renal, 40.3%; with ACHN renal, -25.4% (active); with A498 renal it was 68.4%; with CCRF-CEM leukemia, 1.17% (active). The growth with MOLT-4 leukemia is 9.65% (active).
Take `N=C(N)N=Nc1ccc(NN=C(N)N)c2ccccc12`: the growth in the test with HCT-15 colon is 110%; in the test with HT29 colon it was 99.3%; in the test with SNB-75 CNS, 73.1%; in the test with SNB-19 CNS, 51.7%; in the test with U251 CNS it was 35.5%; in the test on PC-3 prostate, 87.8%. Also, the growth with SK-MEL-5 melanoma is 138%; with UACC-62 melanoma it was 102%; in the test with LOX IMVI melanoma, 103%; in the test with SK-MEL-28 melanoma, 113%; in the test with SK-MEL-2 melanoma, 104%; in the test with EKVX NSCLC, 116%. For the same compound, the growth in the test with SN12C renal is 73.2%; in the test with UO-31 renal, 69.6%; in the test with TK-10 renal it was 108%; in the test with ACHN renal it was 105%; in the test with CCRF-CEM leukemia, 101%; in the test on MOLT-4 leukemia it was 97.1%.
In the case of `CC1=NN(c2cccc(Cl)c2)C(=O)/C1=C\c1cn(-c2nc(N3CCOCC3)nc(N3CCOCC3)n2)c2ccccc12`, the growth in the test on HCT-15 colon is 107%; with HT29 colon, 95.4%; in the test on SNB-75 CNS, 86.4%; with SNB-19 CNS, 103%; with U251 CNS, 110%; in the test with PC-3 prostate, 93%. Besides, the growth with SK-MEL-5 melanoma is 101%; with UACC-62 melanoma it was 103%; in the test on LOX IMVI melanoma it was 95.7%; in the test with SK-MEL-28 melanoma, 116%; in the test with SK-MEL-2 melanoma it was 110%; with EKVX NSCLC, 105%. The growth with SN12C renal was 104%; in the test on UO-31 renal, 83.3%; in the test with TK-10 renal it was 93.4%; with ACHN renal it was 103%; in the test with CCRF-CEM leukemia, 100%; in the test on MOLT-4 leukemia, 106%.
Consider `NC(N)=N/N=C/c1cccc(Br)c1`, for which the growth is 105% in the test on HCT-15 colon; 103% in the test with HT29 colon; 92.3% in the test on SNB-75 CNS; 101% in the test on SNB-19 CNS; 110% in the test with U251 CNS; 90.1% in the test on PC-3 prostate. In addition, the growth in the test with SK-MEL-5 melanoma was 84.7%; in the test with UACC-62 melanoma it was 107%; in the test with LOX IMVI melanoma it was 89.6%; in the test on SK-MEL-28 melanoma it was 112%; in the test with SK-MEL-2 melanoma, 103%; in the test with EKVX NSCLC, 103%. The growth was 101% in the test with SN12C renal; 79.5% in the test with UO-31 renal; 100% with TK-10 renal; 108% in the test with ACHN renal; 101% with CCRF-CEM leukemia; 91.2% with MOLT-4 leukemia.

The values are drawn from PubChem BioAssay (NCI).
